Data published in PubChem BioAssay (Tox21).
Values without a mark were called inactive. Results filed as inconclusive are left out. A call without a number means that no potency is given here. Calls of active or inactive are those of the source. Unless noted, calls follow the shape of the dose curve; as a rule, active = well fitted curve in the direction sought with a large enough effect in the repeat runs; inconclusive = weak or mixed curves; inactive = no such curve, though single readings can be large; an effect the other way counts as inactive or inconclusive.

Experiments:
[1] = qHTS assay to identify small molecule antagonists of the TGF-beta/Smad signaling pathway - cell viability counter screen (AID 1346824); also: nearly all actives have a fitted effect of over 50% in size
Summary of the method: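 SBE-bla HEK 293T cells, incubated overnight, then compound plus 0.25 ng/mL TGF-beta1 (stock added) for 5 hr at 37 C. Viability was read in the same wells by CellTiter-Glo luminescence after 30 min at room temperature.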

[2] = qHTS assay to identify small molecule agonists of the TGF-beta/Smad signaling pathway - cell viability counter screen (AID 1346829); also: top concentration of the series differs between compounds; nearly all actives have a fitted effect of over 45% in size
Summary of the method: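 HEK 293T SBE-bla line, 5 hr compound exposure at 37 C, multiplexed CellTiter-Glo viability read by luminescence.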

[3] = qHTS assay to identify small molecule agonists of the TGF-beta/Smad signaling pathway (AID 1346859; active = well fitted activation curve with a large enough effect in the signal ratio in the repeat runs, not every such curve was filed as active; the % refers to the signal ratio; also: series mostly up to about 77 µM)
Summary of the method: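 Dual-wavelength fluorescence (460/530 nm emission) quantified beta-lactamase expression under the Smad binding element in HEK 293T cells following 5 hr compound treatment at 37 C.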

[4] = target: Thyrotropin-releasing hormone receptor (Homo sapiens) (UniProt P34981); assay: qHTS assay to identify small molecule antagonists of the thyrotropin-releasing hormone receptor (TRHR) signaling pathway (AID 1346877; active = well fitted inhibition curve with a large enough effect in the repeat runs, not every such curve was filed as active; also: series mostly up to about 51 µM)
Summary of the method: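 Human TRHR in HEK293 cells; inhibition of the intracellular calcium rise triggered by 1 nM TRH was followed by fluorescence over 3 min. Compounds were run at 15 concentrations, three replicates each.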

[5] = target: Thyrotropin-releasing hormone receptor (Homo sapiens) (UniProt P34981); assay: qHTS assay to identify small molecule agonists of the thyrotropin-releasing hormone receptor (TRHR) signaling pathway (AID 1346891; calls by dose curve;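 also: HEK293 cells expressing TRHR with calcium dye readout; series mostly up to about 58 µM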)
Summary of the method: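 Kinetic fluorescence (3 min, 1 s intervals) reported intracellular calcium after compound transfer onto TRHR-Hek293 cells pre-loaded with dye for 2 h at 37 °C.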

[6] = Human pregnane X receptor (PXR) small molecule agonists, qHTS cell viability counter screen (AID 1346977); also: nearly all actives have a fitted effect of over 50% in size
Summary of the method: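 HepG2 cells stably carrying the PXR-Luc reporter are cultured with 5% charcoal-stripped FBS and treated with compounds for 24hr. CellTiter-Fluor is added at 23hr and fluorescence is read after 1hr.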

[7] = Caspase-3/7 induction in HepG2 cells by small molecules, qHTS assay (AID 1346978); also: nearly all actives have a fitted effect of over 15% in size
Summary of the method: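 Wild-type HepG2 cells, 2,000/well, settled 5 hr at 37 C and 5% CO2, then compound-treated for 17 hr; caspase-3/7 activity read by luminescent Caspase-Glo 3/7 after 30 min at room temperature.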

[8] = Caspase-3/7 induction in CHO-K1 cells by small molecules, qHTS cell viability counter screen (AID 1346979); also: nearly all actives have a fitted effect of over 35% in size
Summary of the method: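 Seeding: 1,500 CHO-K1 cells/well. Rest: 5hr, 37C. Treatment: compounds in DMSO, 16hr. Read: CellTiter-Fluor, 1hr, fluorescence.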

[9] = Caspase-3/7 induction in CHO-K1 cells by small molecules, qHTS assay (AID 1346980); also: nearly all actives have a fitted effect of over 15% in size
Summary of the method: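 Wild-type CHO-K1 cells exposed to compounds for 17hr at 37 C, 5% CO2. Caspase-3/7 activity then measured by Caspase-Glo 3/7 luminescence after 30min at room temperature.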

[10] = Caspase-3/7 induction in HepG2 cells by small molecules, qHTS cell viability counter screen (AID 1346981); also: series mostly up to about 92 µM; nearly all actives have a fitted effect of over 30% in size
Summary of the method: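 The parent HepG2 line is plated at 2,000 cells per well and rested 5 hr before compound pinning from DMSO stocks. Following a 16-hr treatment at 37 C, a fluorogenic live-cell substrate (CellTiter-Fluor) reports viability after 1 hr.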

[11] = target: Voltage-gated inwardly rectifying potassium channel KCNH2 (Homo sapiens) (UniProt Q12809); assay: Human Ether-a-go-go-Related Gene (hERG) channel small molecule antagonists: fluorescence cell-based qHTS assay (AID 1671200);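 also: hERG-expressing U2OS cells given a thallium stimulus after FluxOR II dye loading; series mostly up to about 77 µM; nearly all actives have a fitted effect of over 50% in size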
Summary of the method: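 First, 1000 cells per well are seeded and cultured overnight at 37 C. Next, FluxOR II dye is loaded for 1 h at room temperature, protected from light. After 10 more minutes, stimulus is added and fluorescence is read.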

[12] = target: Nuclear receptor subfamily 1 group I member 2 (Homo sapiens) (UniProt O75469); assay: Human pregnane X receptor (PXR) small molecule agonists, qHTS assay (AID 1346982); also: nearly all actives have a fitted effect of over 35% in size; also: potency is read from the fitted curve at half-maximal effect
Summary of the method: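 After plating in 5% charcoal-stripped FBS and a 5 hr rest, PXR-Luc HepG2 cells received compounds in DMSO. Following 24 hr at 37 C, ONE-Glo was added and light output read.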

[13] = target: Cytochrome P450 2D6 (Homo sapiens) (UniProt P10635); assay: Cytochrome P450 Family 2 Subfamily D Member 6 (CYP2D6) small molecule antagonists: luciferase reporter qHTS assay (AID 1671196); also: nearly all actives have a fitted effect of over 50% in size; also: potency is read from the fitted curve at half-maximal effect
Summary of the method: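 Quantitative HTS of Tox21 chemicals against CYP2D6 using a luminescent proluciferin substrate. After NADPH addition, 1 h room-temperature reaction; luminescence recorded 20 min post detection reagent.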

[14] = target: Cytochrome P450 2C19 (Homo sapiens) (UniProt P33261); assay: Cytochrome P450 Family 2 Subfamily C Member 19 (CYP2C19) small molecule antagonists: luciferase reporter qHTS assay (AID 1671197); also: nearly all actives have a fitted effect of over 65% in size; also: potency is read from the fitted curve at half-maximal effect
Summary of the method: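 First, compounds are pinned into enzyme-substrate mix and held 10 min at room temperature. Second, NADPH regeneration solution is added and plates incubate 1 h at 37C. Third, detection reagent is added and luminescence read after 20 min.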

[15] = target: Cytochrome P450 3A4 (Homo sapiens) (UniProt P08684); assay: Cytochrome P450 Family 3 Subfamily A Member 4 (CYP3A4) small molecule antagonists: luciferase reporter qHTS assay (AID 1671201); also: nearly all actives have a fitted effect of over 50% in size; also: potency is read from the fitted curve at half-maximal effect
Summary of the method: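 Enzyme and proluciferin substrate are mixed with test chemicals for 10 min, then NADPH regeneration system drives turnover for 1 h at room temperature. A detection reagent halts the reaction; luminescence after 20 min gives relative activity.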

[16] = target: Cytochrome P450 1A2 (Homo sapiens) (UniProt P05177); assay: Cytochrome P450 Family 1 Subfamily A Member 2 (CYP1A2) small molecule antagonists: luciferase reporter qHTS assay (AID 1671199); also: nearly all actives have a fitted effect of over 50% in size; also: potency is read from the fitted curve at half-maximal effect
Summary of the method: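 Quantitative high-throughput format using the P450-Glo CYP1A2 system. Reaction initiated by NADPH regeneration solution, 1 h at room temperature, then stopped with detection reagent; luminescence measured 20 min later.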

[17] = target: Cytochrome P450 2C9 (Homo sapiens) (UniProt P11712); assay: Cytochrome P450 Family 2 Subfamily C Member 9 (CYP2C9) small molecule antagonists: luciferase reporter qHTS assay (AID 1671198); also: nearly all actives have a fitted effect of over 50% in size; also: potency is read from the fitted curve at half-maximal effect
Summary of the method: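 P450-Glo proluciferin substrate with CYP2C9 enzyme; 10 min RT preincubation, then NADPH regeneration 1 h at 37C; luciferin detection reagent 20 min RT, luminescence in relative luminescence units.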

[18] = target: Nuclear receptor subfamily 1 group I member 2 (Rattus norvegicus) (UniProt Q9R1A7); assay: Rat pregnane X receptor (rPXR) activation by small molecules, qHTS assay (AID 1346983); conditions: rPXR luciferase reporter cells, One-Glo luminescence, 24 h; max activation: active compounds read high; also: nearly all actives have a fitted effect of over 20% in size
Summary of the method: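 Cell-based rPXR activation assay: rPXR cells, 2,000 per well, rested 5hr at 37 C, then exposed to compounds in DMSO for 24 hr at 37 C. Luciferase activity read by One-Glo luminescence after 30 min at room temperature.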

[19] = target: Nuclear receptor subfamily 1 group I member 2 (Homo sapiens) (UniProt O75469); assay: CYP3A4 induction through human pregnane X receptor (PXR) by small molecules, qHTS assay (AID 1346984); also: nearly all actives have a fitted effect of over 40% in size
Summary of the method: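 Human PXR activation is tracked via CYP3A4 promoter-luciferase in DPX-2 (HepG2) cells. Compounds treat cells for 24hr at 37C, and luminescence is read after One-Glo.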

[20] = target: Nuclear receptor subfamily 1 group I member 2 (Homo sapiens) (UniProt O75469); assay: Human pregnane X receptor (PXR) activation by small molecules, qHTS assay (AID 1346985); also: nearly all actives have a fitted effect of over 40% in size
Summary of the method: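 DPX-2 cells (HepG2 co-transfected with a PXR response element and a CYP3A4-promoter luciferase construct) were seeded at 2,000 per well, rested 5 hr at 37C, then exposed to DMSO-dissolved compounds for 24 hr. Activation was read as luciferase luminescence.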

Voltage-gated inwardly rectifying potassium channel KCNH2 (Homo sapiens), sequence (Q12809 whole entry, looked up): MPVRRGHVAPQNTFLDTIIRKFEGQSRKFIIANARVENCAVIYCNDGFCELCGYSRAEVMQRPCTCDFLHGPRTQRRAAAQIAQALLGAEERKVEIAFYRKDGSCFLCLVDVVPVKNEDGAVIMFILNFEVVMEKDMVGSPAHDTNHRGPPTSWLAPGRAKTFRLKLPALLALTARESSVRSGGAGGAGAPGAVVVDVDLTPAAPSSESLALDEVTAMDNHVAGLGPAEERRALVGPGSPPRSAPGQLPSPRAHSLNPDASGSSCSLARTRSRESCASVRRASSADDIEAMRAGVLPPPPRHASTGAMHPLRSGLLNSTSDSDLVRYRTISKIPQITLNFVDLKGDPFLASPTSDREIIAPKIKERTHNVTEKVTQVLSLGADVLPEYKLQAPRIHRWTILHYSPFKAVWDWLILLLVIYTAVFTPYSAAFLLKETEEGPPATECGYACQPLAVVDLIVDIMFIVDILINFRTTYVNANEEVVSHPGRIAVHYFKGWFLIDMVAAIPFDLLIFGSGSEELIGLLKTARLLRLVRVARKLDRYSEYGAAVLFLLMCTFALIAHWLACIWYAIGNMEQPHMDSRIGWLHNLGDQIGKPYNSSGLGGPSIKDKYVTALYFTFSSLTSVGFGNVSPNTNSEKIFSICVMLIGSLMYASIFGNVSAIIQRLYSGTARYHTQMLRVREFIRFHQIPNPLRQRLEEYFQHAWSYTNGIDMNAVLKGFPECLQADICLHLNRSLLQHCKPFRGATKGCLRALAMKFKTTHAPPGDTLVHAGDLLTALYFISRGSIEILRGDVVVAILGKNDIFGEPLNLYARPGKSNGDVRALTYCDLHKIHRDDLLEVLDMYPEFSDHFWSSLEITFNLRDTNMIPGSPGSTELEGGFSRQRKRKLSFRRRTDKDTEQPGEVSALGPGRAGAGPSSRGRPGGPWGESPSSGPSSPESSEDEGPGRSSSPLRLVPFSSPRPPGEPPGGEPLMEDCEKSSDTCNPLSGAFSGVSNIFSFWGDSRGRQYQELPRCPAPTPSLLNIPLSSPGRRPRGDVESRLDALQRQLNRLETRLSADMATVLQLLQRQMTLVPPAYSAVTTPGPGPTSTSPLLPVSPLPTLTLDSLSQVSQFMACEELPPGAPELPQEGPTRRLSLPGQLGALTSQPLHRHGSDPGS
Cytochrome P450 2D6 (Homo sapiens), sequence (P10635 whole entry, looked up): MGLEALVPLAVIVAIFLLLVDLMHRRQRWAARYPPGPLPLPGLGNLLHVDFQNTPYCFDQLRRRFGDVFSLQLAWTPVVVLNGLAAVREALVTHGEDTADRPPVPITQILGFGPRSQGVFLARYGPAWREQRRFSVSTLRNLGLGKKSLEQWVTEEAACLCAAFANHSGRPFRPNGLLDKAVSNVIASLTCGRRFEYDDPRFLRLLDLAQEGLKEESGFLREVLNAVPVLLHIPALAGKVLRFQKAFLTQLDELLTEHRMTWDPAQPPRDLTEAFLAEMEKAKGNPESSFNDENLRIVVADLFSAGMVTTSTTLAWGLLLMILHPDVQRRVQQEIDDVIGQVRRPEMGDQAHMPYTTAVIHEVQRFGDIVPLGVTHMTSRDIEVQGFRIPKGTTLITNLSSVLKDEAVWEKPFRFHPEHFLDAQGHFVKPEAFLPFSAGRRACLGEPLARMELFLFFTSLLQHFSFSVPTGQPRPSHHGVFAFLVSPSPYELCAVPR
Cytochrome P450 1A2 (Homo sapiens), sequence (P05177 whole entry, looked up): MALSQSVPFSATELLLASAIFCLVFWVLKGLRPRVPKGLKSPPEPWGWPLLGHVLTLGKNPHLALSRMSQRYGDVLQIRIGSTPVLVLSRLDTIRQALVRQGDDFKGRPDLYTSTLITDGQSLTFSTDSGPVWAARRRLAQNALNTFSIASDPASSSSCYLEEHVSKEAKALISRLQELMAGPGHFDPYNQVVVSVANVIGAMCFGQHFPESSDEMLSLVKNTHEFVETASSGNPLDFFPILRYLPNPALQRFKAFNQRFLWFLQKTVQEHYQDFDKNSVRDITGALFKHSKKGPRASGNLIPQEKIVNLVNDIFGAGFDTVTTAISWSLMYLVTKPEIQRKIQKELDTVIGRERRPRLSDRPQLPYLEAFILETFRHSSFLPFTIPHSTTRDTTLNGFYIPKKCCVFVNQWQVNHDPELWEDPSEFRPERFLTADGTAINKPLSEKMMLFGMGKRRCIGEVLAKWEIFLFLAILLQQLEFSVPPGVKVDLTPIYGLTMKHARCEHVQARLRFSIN
Cytochrome P450 2C19 (Homo sapiens), sequence (P33261 whole entry, looked up): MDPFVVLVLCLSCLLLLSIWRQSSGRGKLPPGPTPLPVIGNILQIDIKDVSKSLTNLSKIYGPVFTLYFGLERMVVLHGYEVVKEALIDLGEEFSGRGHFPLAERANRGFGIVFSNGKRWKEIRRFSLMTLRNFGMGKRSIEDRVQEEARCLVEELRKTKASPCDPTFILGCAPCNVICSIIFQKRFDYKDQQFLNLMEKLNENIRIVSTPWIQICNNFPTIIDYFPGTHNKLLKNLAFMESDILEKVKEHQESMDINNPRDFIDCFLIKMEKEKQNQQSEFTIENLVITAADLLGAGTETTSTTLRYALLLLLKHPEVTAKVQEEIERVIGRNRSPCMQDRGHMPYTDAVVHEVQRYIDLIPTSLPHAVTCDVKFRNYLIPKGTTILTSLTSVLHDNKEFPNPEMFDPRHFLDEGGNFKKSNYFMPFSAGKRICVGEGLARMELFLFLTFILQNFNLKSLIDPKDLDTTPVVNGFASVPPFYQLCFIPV
Nuclear receptor subfamily 1 group I member 2 (Homo sapiens), sequence (O75469 whole entry, looked up): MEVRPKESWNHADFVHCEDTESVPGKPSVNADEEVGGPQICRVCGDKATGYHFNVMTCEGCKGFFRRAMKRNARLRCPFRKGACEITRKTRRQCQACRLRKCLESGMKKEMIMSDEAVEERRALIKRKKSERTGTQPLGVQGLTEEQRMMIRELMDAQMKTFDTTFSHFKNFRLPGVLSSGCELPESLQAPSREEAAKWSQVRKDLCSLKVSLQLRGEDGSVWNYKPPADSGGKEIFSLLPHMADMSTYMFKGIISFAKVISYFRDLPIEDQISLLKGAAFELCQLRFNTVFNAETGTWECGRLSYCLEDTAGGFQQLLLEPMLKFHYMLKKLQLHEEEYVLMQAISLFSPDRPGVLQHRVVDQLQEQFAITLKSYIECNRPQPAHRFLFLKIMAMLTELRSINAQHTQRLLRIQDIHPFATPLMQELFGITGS
Cytochrome P450 3A4 (Homo sapiens), sequence (P08684 whole entry, looked up): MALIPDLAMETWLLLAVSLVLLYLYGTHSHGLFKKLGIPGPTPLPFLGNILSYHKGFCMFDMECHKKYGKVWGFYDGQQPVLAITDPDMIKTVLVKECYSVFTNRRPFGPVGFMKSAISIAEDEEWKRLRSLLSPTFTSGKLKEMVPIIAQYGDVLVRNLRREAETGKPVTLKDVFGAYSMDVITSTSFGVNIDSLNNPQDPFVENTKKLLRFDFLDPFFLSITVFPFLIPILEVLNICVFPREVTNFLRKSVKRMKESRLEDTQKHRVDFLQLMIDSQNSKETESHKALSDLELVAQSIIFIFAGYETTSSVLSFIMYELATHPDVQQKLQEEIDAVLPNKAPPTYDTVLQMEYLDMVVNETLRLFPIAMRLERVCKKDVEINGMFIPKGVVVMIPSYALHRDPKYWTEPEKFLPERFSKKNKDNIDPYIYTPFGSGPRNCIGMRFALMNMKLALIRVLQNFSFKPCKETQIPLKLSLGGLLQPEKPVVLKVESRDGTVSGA
Thyrotropin-releasing hormone receptor (Homo sapiens), sequence (P34981 whole entry, looked up): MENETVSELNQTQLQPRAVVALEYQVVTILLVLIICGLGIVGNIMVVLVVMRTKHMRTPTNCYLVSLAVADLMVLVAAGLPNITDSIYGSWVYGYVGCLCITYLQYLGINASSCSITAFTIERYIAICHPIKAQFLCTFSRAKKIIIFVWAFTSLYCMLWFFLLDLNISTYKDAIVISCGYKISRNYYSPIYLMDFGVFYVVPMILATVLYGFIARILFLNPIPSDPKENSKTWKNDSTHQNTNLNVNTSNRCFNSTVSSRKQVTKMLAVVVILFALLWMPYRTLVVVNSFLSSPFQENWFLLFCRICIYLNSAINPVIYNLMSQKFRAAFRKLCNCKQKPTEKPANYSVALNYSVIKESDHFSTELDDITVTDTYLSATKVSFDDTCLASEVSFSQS
Cytochrome P450 2C9 (Homo sapiens), sequence (P11712 whole entry, looked up): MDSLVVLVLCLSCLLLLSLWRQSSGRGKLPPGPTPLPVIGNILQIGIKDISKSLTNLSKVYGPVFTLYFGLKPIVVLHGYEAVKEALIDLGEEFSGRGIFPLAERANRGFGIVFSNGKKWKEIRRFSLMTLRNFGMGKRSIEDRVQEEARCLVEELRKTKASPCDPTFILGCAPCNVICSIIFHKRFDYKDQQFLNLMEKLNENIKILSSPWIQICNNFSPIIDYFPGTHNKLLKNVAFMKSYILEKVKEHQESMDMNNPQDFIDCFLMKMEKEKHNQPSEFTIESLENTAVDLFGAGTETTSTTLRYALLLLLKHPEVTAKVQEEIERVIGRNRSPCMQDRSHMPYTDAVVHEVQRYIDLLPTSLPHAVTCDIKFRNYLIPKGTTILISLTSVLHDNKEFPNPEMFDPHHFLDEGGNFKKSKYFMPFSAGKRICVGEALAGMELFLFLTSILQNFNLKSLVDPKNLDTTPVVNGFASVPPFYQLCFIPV
Nuclear receptor subfamily 1 group I member 2 (Rattus norvegicus), sequence (Q9R1A7 whole entry, looked up): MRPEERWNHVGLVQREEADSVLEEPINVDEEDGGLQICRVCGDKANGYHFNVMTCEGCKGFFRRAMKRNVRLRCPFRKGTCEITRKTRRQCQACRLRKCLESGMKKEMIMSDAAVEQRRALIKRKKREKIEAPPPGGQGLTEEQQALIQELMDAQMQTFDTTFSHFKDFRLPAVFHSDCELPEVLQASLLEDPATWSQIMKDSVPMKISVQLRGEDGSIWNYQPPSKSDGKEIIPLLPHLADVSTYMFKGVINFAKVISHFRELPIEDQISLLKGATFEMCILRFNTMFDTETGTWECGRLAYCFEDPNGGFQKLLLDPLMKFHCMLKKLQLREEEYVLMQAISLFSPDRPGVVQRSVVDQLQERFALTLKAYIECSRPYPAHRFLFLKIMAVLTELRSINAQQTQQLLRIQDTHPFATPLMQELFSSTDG

| Compound | outcome [1] | outcome [2] | outcome [3] | outcome [4] | outcome [5] | Potency [6] | outcome [7] | Potency [8] | outcome [9] | Potency [10] | Potency [11] | Potency [12] | Potency [13] | Potency [14] | Potency [15] | Potency [16] | Potency [17] | max activation [18] [%] | outcome [19] | Potency [20] |
| --- | --- | --- | --- | --- | --- | --- | --- | --- | --- | --- | --- | --- | --- | --- | --- | --- | --- | --- | --- | --- |
| CCCCCCCCCCCCCCCC(=O)NCCO | inactive | inactive | inactive | inactive | inactive | inactive | inactive | inactive | inactive | inactive | inactive | – | – | – | – | – | – | – | – | – |
| COCCOCCOCCOC | inactive | inactive | inactive | inactive | inactive | inactive | inactive | inactive | inactive | inactive | inactive | inactive | inactive | inactive | inactive | – | – | – | – | – |
| CC1(N)CCC(C(C)(C)N)CC1 (stereo unspecified) | inactive | inactive | inactive | inactive | inactive | inactive | inactive | inactive | inactive | inactive | inactive | inactive | 20 µM (active) | – | inactive | inactive | – | – | – | – |
| COc1ccc(OC)c(NC(=O)CC(C)=O)c1 | inactive | inactive | inactive | inactive | inactive | inactive | inactive | inactive | inactive | inactive | inactive | 54.5 µM (active) | 31.7 µM (active) | 15.9 µM (active) | 22.4 µM (active) | 15.9 µM (active) | 31.7 µM (active) | – | – | – |
| C=C[C@@H](C)CCC=C(C)C | inactive | inactive | inactive | inactive | inactive | inactive | inactive | inactive | inactive | inactive | inactive | – | inactive | inactive | inactive | 39.9 µM (active) | – | – | – | – |
| CC(=O)Nc1ncc([N+](=O)[O-])s1 | inactive | inactive | inactive | inactive | inactive | inactive | inactive | inactive | inactive | inactive | inactive | inactive | inactive | inactive | inactive | 15.5 µM (active) | – | -3.65 | inactive | inactive |
| FC(F)(F)/C(=N\OCC1OCCO1)c1ccc(Cl)cc1 | inactive | inactive | inactive | inactive | inactive | inactive | inactive | inactive | inactive | inactive | inactive | inactive | inactive | 1.59 µM (active) | inactive | 2.24 µM (active) | 31.7 µM (active) | – | – | – |
| Nc1cc(S(=O)(=O)O)ccc1S(=O)(=O)O | inactive | inactive | inactive | inactive | inactive | inactive | inactive | inactive | inactive | inactive | inactive | inactive | inactive | inactive | inactive | inactive | inactive | – | – | – |
